For 24 molecules, outcome and AC50 results are on record in PubChem BioAssay (EPA / NIEHS).

The structures appear in SMILES notation. Inconclusive results are not listed. The source made the active and inactive calls. Rule for the calls: active = hit-call score of the fitted dose curve at least 0.9, where 1 is the maximum; inconclusive = response in the unintended direction; inactive = score below 0.9.

The nature of assay [1]: TOX21_p53_BLA_p2_viability: Viability Assessment in the Tox21 HCT-116 p53 Agonism Beta-lactamase Assay, Phase 2 (AID 2283591).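 Note: compound exposure lasted 16 h at 37 °C; actives lower the ATP signal meaning cytotoxicity.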 In short, it runs like this: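 Cytotoxicity readout: CellTiter-Glo ATP luminescence, 30 min at room temperature, after the beta-lactamase read. Cells were HCT116 exposed 16 h at 37C to compounds pin-transferred at 217-fold dilution from DMSO stocks.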

In assay [2] the target is Cellular tumor antigen p53 (Homo sapiens) (UniProt P04637). Description: TOX21_p53_BLA_p2_ratio: Tox21 HCT-116 p53 Agonism Beta-lactamase Assay, Ratio, Phase 2 (AID 2283592). The method in brief: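 Gain-of-signal p53 agonism was scored from the beta-lactamase FRET ratio (460/530 nm, 405 nm excitation) in HCT116 cells treated 16 h at 37C, 5% CO2, with DMSO serving as negative control and baseline.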
Cellular tumor antigen p53 (Homo sapiens), sequence (P04637 whole entry, looked up): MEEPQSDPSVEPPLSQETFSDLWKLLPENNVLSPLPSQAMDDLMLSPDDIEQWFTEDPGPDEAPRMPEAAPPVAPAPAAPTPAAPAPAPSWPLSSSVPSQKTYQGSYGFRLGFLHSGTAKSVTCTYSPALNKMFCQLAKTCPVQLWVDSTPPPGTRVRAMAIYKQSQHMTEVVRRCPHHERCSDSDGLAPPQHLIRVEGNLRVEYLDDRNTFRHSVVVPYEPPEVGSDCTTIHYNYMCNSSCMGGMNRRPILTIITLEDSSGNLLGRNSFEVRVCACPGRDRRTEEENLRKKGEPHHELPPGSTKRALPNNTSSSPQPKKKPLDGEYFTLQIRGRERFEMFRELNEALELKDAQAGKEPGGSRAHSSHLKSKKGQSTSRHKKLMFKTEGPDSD

Assay [3] can be described thus: TOX21_p53_BLA_p3_viability: Viability Assessment in the Tox21 HCT-116 p53 Agonism Beta-lactamase Assay, Phase 3 (AID 2283593).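 Note: cells exposed to compound for 16 h before reading.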 In short, it runs like this: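 Cellular ATP was quantified by CellTiter-Glo luminescence, read after 30 min at room temperature. Beforehand, HCT116 cells (4000/well) received compound 5 h post-seeding, 217-fold diluted from DMSO, then incubated 16 h at 37C.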

For assay [4], the target named is Cellular tumor antigen p53 (Homo sapiens) (UniProt P04637). Description: TOX21_p53_BLA_p3_ratio: Tox21 HCT-116 p53 Agonism Beta-lactamase Assay, Ratio, Phase 3 (AID 2283596). The method in brief: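 HCT116 p53-bla cells (4000/well) given compound in DMSO (217-fold dilution) after 5 h, incubated 16 h at 37C. CCF4-AM substrate 2 h at room temperature; 460/530 nm emission ratio, gain fitted against DMSO.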

A short description of assay [5]: TOX21_p53_BLA_p4_viability: Viability Assessment in the Tox21 HCT-116 p53 Agonism Beta-lactamase Assay, Phase 4 (AID 2283597).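 Note: hits lower the luminescence signal meaning cytotoxicity.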 The method in brief:
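Following a 16 h exposure at 37C, the treated HCT116 wells were first read for the FRET ratio. They were then lysed with CellTiter-Glo, and ATP luminescence was recorded after 30 min at room temperature.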

For assay [6], the target named is Cellular tumor antigen p53 (Homo sapiens) (UniProt P04637). Description: TOX21_p53_BLA_p5_ratio: Tox21 HCT-116 p53 Agonism Beta-lactamase Assay, Ratio, Phase 5 (AID 2283599). In short, it runs like this:
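Beta-lactamase reporter ratio (blue 460 nm over green 530 nm, 405 nm excitation) after 2 h CCF4-AM loading, in HCT-116 cells exposed 16 h at 37 C to compounds pinned at 217-fold dilution. Increases relative to DMSO baseline scored.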

Assay [7] shares this target. Description: TOX21_p53_BLA_p4_ratio: Tox21 HCT-116 p53 Agonism Beta-lactamase Assay, Ratio, Phase 4 (AID 2283601). In short, it runs like this: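 Signal is the blue/green (460nm/530nm) ratio of cleaved versus uncleaved CCF4-AM substrate, read after 2 h substrate loading. Cells were HCT116 carrying the p53-responsive beta-lactamase reporter, dosed 16 h at 37C, 5% CO2; CellTiter-Glo measured in parallel.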

In the case of `C1CC(COCC2CO2)CCC1COCC1CO1` (stereo not drawn), the outcome in assay [1], in assay [2], in assay [3], in assay [4], in assay [5] and in assay [6] was inactive. Also, the result in assay [7] was inactive.
Turning to `Nc1ccncc1N`, the outcome in assay [1], in assay [2], in assay [3], in assay [4], in assay [5] and in assay [6] was inactive. The outcome in assay [7] was inactive.
For the molecule `O=C1C(=Cc2cccs2)CCCC1=Cc1cccs1`, the outcome in assay [1], in assay [2], in assay [3], in assay [4], in assay [5] and in assay [6] was inactive. Further, the result in assay [7] was inactive.
As for `COc1cc(C(=O)N2CCOCC2)cc(OC)c1OC`, the molecule was classed as inactive in assay [1], in assay [2], in assay [3], in assay [4], in assay [5] and in assay [6]. The result in assay [7] was inactive.
With `O=C(CO)[C@@H](O)[C@H](O)[C@@H](O)C(=O)O`, the molecule was called inactive in assay [1], in assay [2], in assay [3], in assay [4], in assay [5] and in assay [6]. In addition, the result in assay [7] was inactive.
On to `C#C[C@]1(O)CC[C@H]2[C@@H]3CCC4=C/C(=N/O)CC[C@@H]4[C@H]3CC[C@@]21CC`, for which the molecule was classed as inactive in assay [1], in assay [2], in assay [3], in assay [4], in assay [6] and in assay [7]. For the same molecule, in assay [5], the AC50 is 38.1 µM (active).
For the molecule `Cc1ccc2c(ccc3ccccc32)c1`, the molecule was classed as inactive in assay [1], in assay [2], in assay [3], in assay [4], in assay [5] and in assay [6]. For the same molecule, in assay [7], the outcome was inactive.
On to `CC(C)(S)C(=O)N[C@@H](CS)C(=O)O`, for which the outcome in assay [1], in assay [2], in assay [3], in assay [4], in assay [5] and in assay [6] was inactive. The result in assay [7] was inactive.
With `CC(=O)Nc1ccc(C)cc1`, the molecule was classed as inactive in assay [1], in assay [2], in assay [3], in assay [4], in assay [5] and in assay [6]. Further, in assay [7], the outcome was inactive.
With `O=Cc1cc2ccccc2o1`, the molecule was called inactive in assay [1], in assay [2], in assay [3], in assay [4], in assay [5] and in assay [6]. Also, the result in assay [7] was inactive.
On to `O=S(=O)(c1ccccc1)c1ccc(Cl)cc1`, for which the molecule was called inactive in assay [1], in assay [2], in assay [3], in assay [4], in assay [5] and in assay [6]. Moreover, the result in assay [7] was inactive.
Turning to `Cc1ncc(C[n+]2csc(CCOP(=O)(O)OP(=O)(O)O)c2C)c(N)n1`, the outcome in assay [1], in assay [2], in assay [3], in assay [4], in assay [5] and in assay [6] was inactive. Moreover, the outcome in assay [7] was inactive.
For `O=C(C=Cc1ccc(O)c(O)c1)O[C@@H]1C[C@@](OC(=O)C=Cc2ccc(O)c(O)c2)(C(=O)O)C[C@@H](O)[C@@H]1O`, the result in assay [1], in assay [2], in assay [3], in assay [4], in assay [5] and in assay [6] was inactive. Moreover, the result in assay [7] was inactive.
With `Nc1nc2[nH]cc(CCc3ccc(C(=O)N[C@@H](CCC(=O)O)C(=O)O)cc3)c2c(=O)[nH]1`, the outcome in assay [1], in assay [2], in assay [3], in assay [4], in assay [5] and in assay [6] was inactive. Moreover, the result in assay [7] was inactive.
`CCOC(=O)[C@H](CCc1ccccc1)N[C@@H](C)C(=O)N1[C@H](C(=O)O)C[C@@H]2CCC[C@@H]21`: the outcome in assay [1], in assay [2], in assay [3], in assay [4], in assay [5] and in assay [6] was inactive. For the same molecule, in assay [7], the outcome was inactive.
For `Cc1ccc2c(Br)cc(Br)c(O)c2n1`, the outcome in assay [1], in assay [3], in assay [4] and in assay [6] was inactive. Besides, the AC50 in assay [2] is 40.4 µM (active); in assay [5] it was 16.8 µM (active); in assay [7], 43 µM (active).
On to `CCCCC[C@H](O)/C=C/[C@@H]1[C@H]2C/C(=C/CCCC(=O)O)O[C@H]2C[C@H]1O`, for which the result in assay [1], in assay [2], in assay [3], in assay [4], in assay [5] and in assay [6] was inactive. Further, the outcome in assay [7] was inactive.
As to `O=C1CCC(c2ccccc2)(C2CCN(Cc3ccccc3)CC2)C(=O)N1` (stereo not drawn), the molecule was called inactive in assay [1], in assay [2], in assay [3], in assay [4], in assay [5] and in assay [6]. The result in assay [7] was inactive.
Regarding `CC(C)(C)OC(=O)c1cccc(N)c1`, the outcome in assay [1], in assay [2], in assay [3], in assay [4], in assay [5] and in assay [6] was inactive. In assay [7], the outcome was inactive.
Regarding `COc1cccc(O)c1O`, the result in assay [1], in assay [2], in assay [3], in assay [4], in assay [5] and in assay [6] was inactive. Further, in assay [7], the result was inactive.
On to `C[C@@H]1C[C@H]2O[C@@]3(O[C@@H]2C(C)(C)O)[C@H](O)[C@@]2(C)[C@@H]4CC[C@H]5C(C)(C)[C@@H](O[C@@H]6OC[C@@H](O)[C@H](O)[C@H]6O)CC[C@@]56C[C@@]46CC[C@]2(C)[C@@H]13`, for which the call in assay [1], in assay [2], in assay [3], in assay [4], in assay [5] and in assay [6] was inactive. The result in assay [7] was inactive.
On to `COc1ccc2cc1Oc1cc3c(cc1OC)CC[N+](C)(C)[C@H]3Cc1ccc(cc1)Oc1c(OC)c(OC)cc3c1[C@@H](C2)[N+](C)(C)CC3`, for which the outcome in assay [1], in assay [2], in assay [3], in assay [4], in assay [5] and in assay [6] was inactive. The result in assay [7] was inactive.
For the molecule `CN(C)C(=O)Oc1cccc([N+](C)(C)C)c1`, the molecule was classed as inactive in assay [1], in assay [2], in assay [3], in assay [4], in assay [5] and in assay [6]. The outcome in assay [7] was inactive.
As to `O=[N+]([O-])c1ccc(Oc2ccc(N=C=S)cc2)cc1`, the molecule was classed as inactive in assay [1], in assay [3] and in assay [5]. Further, the half-maximal activity concentration (AC50) in assay [2] was 12.9 µM (active); in assay [4] it was 8.52 µM (active); in assay [6], 10.8 µM (active); in assay [7], 13.4 µM (active).
